Inconclusive results are not listed. Values without a mark were called inactive. Active and inactive are the calls of the source. Calls follow the shape of the dose curve; as a rule, active = well fitted curve in the direction sought with a large enough effect; inconclusive = small, poorly fitted or top-dose-only effect, or another doubt; inactive = no such curve, though single readings can be large; an effect the other way counts as inactive or inconclusive.
Legend:
astro = control astrocytes; assay: Drug repurposing screens with cells derived from glioblastoma tumor samples (AID 1345199); conditions: viability, ATP luminescence, 48 h; series mostly up to 45.9 µM; also: nearly all actives have a fitted effect of over 40% in size; as to activity, negative = cell killing: % is scaled to controls: 0 for no effect and ±100 for the full control effect
Outline: (§1)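 Four patient lines of CD133+ GBM neurospheres were screened at several concentrations; hits were retested in those lines plus three slower-growing GBM lines, using 48-hour treatment and ATP-based viability.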

[1] = as above; conditions: GBM patient neurospheres viability, ATP luminescence, 48 h
Outline: as §1

[2] = qHTS assay to identify inhibitors of the type 1 interferon - major histocompatibility complex class I in skeletal muscle: Counter screen cell viability and HiBit confirmation (AID 1347412); conditions: iHSKM muscle cells + IFN-b, HiBiT or CellTiter-Glo, 24 h; also: nearly all actives have a fitted effect of over 60% in size
Outline: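 After 24 h with human IFN-beta (4 ng/ml) and compound titrations (top 46 uM final, 1:3, 12 points), HLA-B HiBit myoblasts were lysed for either Nano-Glo HiBiT luminescence or CellTiter Glo viability on paired plates.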

[3] = at 45.9 µM (top of the series), tumour line B
[4] = at 45.9 µM (top of the series), tumour line D
[5] = at 46.1 µM (top of the series), tumour line C
Potency is read from the fitted curve at half-maximal effect.

## COc1cc([C@@H]2c3cc4c(cc3C(O[C@@H]3O[C@@H]5COC(c6cccs6)O[C@H]5[C@H](O)[C@H]3O)C3COC(=O)[C@@H]32)OCO4)cc(OC)c1O (stereo not given in full)
astro
  Potency: 12.6 µM (active)

## CCOC(=O)[C@H](CCc1ccccc1)N[C@H]1CCCN2CCC[C@@H](C(=O)O)N2C1=O
[1]; [3]
  activity, negative = cell killing: -17.5%
[1]; [4]
  activity, negative = cell killing: -14.2%
[1]; [5]
  activity, negative = cell killing: 4.99%
astro
  Potency: inactive

## CCCCCCCCCCCCCCCC(=O)OC[C@H](O)[C@H]1OC(=O)C(O)=C1O
[1]; [3]
  activity, negative = cell killing: -21.6%
[1]; [4]
  activity, negative = cell killing: -24.1%
astro
  Potency: inactive

## NNc1nnc(Cc2ccncc2)c2ccccc12
[1]; [3]
  activity, negative = cell killing: -17.7%
[1]; [4]
  activity, negative = cell killing: -26.1%
[1]; [5]
  activity, negative = cell killing: -26.3%
astro
  Potency: inactive

## CO[C@H]1[C@@H](O)[C@H](N)[C@@H](O[C@H]2O[C@H]([C@H](C)N)CC[C@H]2N)[C@H](O)[C@@H]1N(C)C(=O)CN
[1]; [3]
  activity, negative = cell killing: -11.8%
[1]; [4]
  activity, negative = cell killing: -4.2%
[1]; [5]
  activity, negative = cell killing: -7.2%
astro
  Potency: inactive

## C/C=C1\NC(=O)[C@H]2CSSCC/C=C/[C@H](CC(=O)N[C@H](C(C)C)C(=O)N2)OC(=O)C(C(C)C)NC1=O (stereo not given in full)
astro
  Potency: 0.708 µM (active)

## CCC(C)(C)OC(=O)N[C@@H](Cc1c[nH]c2ccccc12)C(=O)N[C@@H](CCSC)C(=O)N[C@@H](CC(=O)O)C(=O)N[C@@H](Cc1ccccc1)C(N)=O
[1]; [3]
  activity, negative = cell killing: -2.77%
[1]; [4]
  activity, negative = cell killing: -10.3%
[1]; [5]
  activity, negative = cell killing: -14.8%
astro
  Potency: inactive

## Cc1ccc(C(=O)Nc2ccc(CN3CCN(C)CC3)c(C(F)(F)F)c2)cc1C#Cc1cnc2[nH]ncc2c1
[2]; HiBiT
  Potency: 0.394 µM (active)

## Cc1c(O)cc2c(c1C)O[C@](C)(CCC[C@H](C)CCC[C@H](C)CCCC(C)C)CC2
astro
  Potency: inactive

## CO[C@H]1C[C@H](O[C@H]2[C@H](C)O[C@@H](O[C@@H]3/C(C)=C/C[C@@H]4C[C@@H](C[C@]5(C=C[C@H](C)[C@@H](C6CCCCC6)O5)O4)OC(=O)[C@@H]4C=C(C)[C@@H](O)[C@H]5OC/C(=C\C=C\[C@@H]3C)[C@]54O)C[C@@H]2OC)O[C@@H](C)[C@@H]1O
astro
  Potency: 17.8 µM (active)

## COc1cccc(OCCCN)c1-c1cc(Nc2cnc(C#N)cn2)n[nH]1
[2]; HiBiT
  Potency: 15.7 µM (active)
[2]; Viability
  Potency: 17.6 µM (active)

## CCOC(=O)Nc1ccc2c(c1)N(C(=O)CN(C)C)c1ccccc1CC2
[1]; at 99.2 µM (top of the series), tumour line C
  activity, negative = cell killing: -30.7%
[1]; tumour line A
  Potency: 44.7 µM (active)
[1]; tumour line D
  Potency: 56.2 µM (active)
astro
  Potency: inactive
